The list is not random: actives were taken first. Their share in the collection is about 3.4%.
TEAD-YAP inh: TEAD-YAP interaction inhibition, primary screen, TEAD-YAP interaction inhibitor project, luminescence, HEK-TIYL cells; hit rate 1.4% among 640,000; inhibition, % at 9.12 µM; TEAD-Gal4/YAP UAS-luciferase luminescence; in the data active = inhibition above about 32%;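 note: 0% = median of test compound wells and 100% = reference inhibitor wells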
FBW7 activator: FBW7 E3 ligase activators, primary screen, biochemical, AlphaScreen, human | hit rate 0.13% among 650,000 | normalized activity (activation), % at 26.1 µM | F-box/WD repeat-containing protein 7 (Homo sapiens), Q969H0 | AlphaScreen FBW7–phospho-cyclin E peptide binding, activator screen; in the data active = normalized activity above about 1.9%;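 note: purified mutant Fbw7 with reduced substrate affinity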
MITF primary: MITF inhibitors, primary screen, biochemical, AlphaScreen, human; Microphthalmia-associated transcription factor (Homo sapiens), O75030; AlphaScreen MITF homodimerization, bead proximity signal; inhibition, % at 2.6 µM; hit rate 0.91% among 650,000; AID 1259374, 2018; in the data active = inhibition above about 50%;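 note: 0% = vehicle wells with protein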
GPR151 ag: activators of human GPR151, primary screen, cell-based, PathHunter beta-arrestin, luminescence. G-protein coupled receptor 151 (Homo sapiens), Q8TDV0. PathHunter beta-arrestin GPR151 cells. activation, % at 11.2 µM. hit rate 1% among 650,000. AID 1508602, 2020; in the data active = activation above about 4.9%;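 note: 0% = median of compound wells and 100% = cells with positive control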
Target sequence (Q8TDV0 whole entry, looked up): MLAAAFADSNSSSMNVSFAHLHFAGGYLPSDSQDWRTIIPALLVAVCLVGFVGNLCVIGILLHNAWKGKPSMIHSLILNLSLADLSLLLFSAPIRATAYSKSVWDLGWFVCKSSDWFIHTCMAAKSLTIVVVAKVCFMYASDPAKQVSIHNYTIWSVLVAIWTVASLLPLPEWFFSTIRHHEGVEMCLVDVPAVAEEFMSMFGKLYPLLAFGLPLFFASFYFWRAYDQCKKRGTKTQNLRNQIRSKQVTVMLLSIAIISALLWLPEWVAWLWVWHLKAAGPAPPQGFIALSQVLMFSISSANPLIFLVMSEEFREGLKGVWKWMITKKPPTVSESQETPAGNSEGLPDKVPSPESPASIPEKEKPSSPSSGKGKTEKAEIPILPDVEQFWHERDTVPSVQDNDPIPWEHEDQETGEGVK
* = called active by the depositor.

SMILES	TEAD-YAP inh	FBW7 activator	MITF primary	GPR151 ag
COc1ccc(CCNC(=O)c2ccc3c(c2)CC(c2nc4ccc(-c5ccnc(N)n5)cc4[nH]2)CO3)cc1 (configuration not stated)	41*	5.8*	-9	0
COc1cc([N+](=O)[O-])cc2c1NC(c1ccc(C(=O)O)cc1)C1CC=CC21 (configuration not stated)	7	0	75*	-1
C=C(C)CN1C(=O)NC(CC)(C2CCN(C(=O)COc3ccccc3)CC2)C1=O (configuration not stated)	6	0	5	1
N#CC1=C(N)Oc2c(sc3ccccc23)C1c1ccccc1OC(=O)c1ccccc1Cl (configuration not stated)	-3	0	5	1
NCCSc1nnc(-c2ccco2)n1Cc1ccccc1	-15	0	25	1
CC(C)n1cnc2c(Nc3ccc(F)cc3)ncnc21	54*	0	18	-6
CC1(C)C=C(c2ccc(O)cc2O)CC(C)(C)N1	4	0	-17	0
Cc1ccc(C(=O)NCc2cccnc2)cc1	-11	0	8	3
c1coc(-c2nnc(-c3cc4c(s3)CCCC4)o2)c1	54*	0	-6	-8
N#Cc1cccc(NC(=O)CNC(=O)CNC(=O)c2ccc(Cl)cc2Cl)c1	3	0	14	-2
COc1cc2oc(=O)cc(C)c2cc1C=O	62*	0	12	-1
Cc1cccc(NC(=O)c2cnc(N3CCN(c4ccccn4)CC3)c3ccccc23)n1	40*	0	5	0
CC(C)C(=O)NC(c1ccc([N+](=O)[O-])cc1)c1ccc2cccnc2c1O (configuration not stated)	81*	-1	35	-2
Cc1nc2nc(CNC(=O)OC(C)(C)C)nn2c(C)c1CCC(=O)NCc1ccccc1	6	1	16	0
Cc1[nH]c2ccc(-c3nnc(SCC(=O)Nc4cccc([N+](=O)[O-])c4)n3-c3ccccc3)cc2c1C	2	2.4*	17	1
O=C(CN(Cc1ccccc1)S(=O)(=O)c1cc(Cl)ccc1Cl)N1CCCC1	-2	0	22	3
Cc1cccc(-n2ncc3c(NC(C)(C)C)ncnc32)c1	82*	0	-3	1
COc1ccc2c(c1)C(=NNC(N)=S)c1cc(OC)ccc1-2	50*	0	44	0
COC(=O)C(CCSC)NC(=O)COc1ccc(N2CCCC2)nn1 (configuration not stated)	-2	-1	-3	1
COC(=O)C1=C(C)N(C)C(C)=C(C(=O)OC)C1c1ccc(F)cc1	15	0	6	2
COc1ccc(-c2cccc(NC(=O)c3ccc(OC)c(OC)c3)c2)nn1	11	0	1	2
Cc1cc(C)c2c(c1)CC(C)(C)c1nn3c(=O)cc(C(F)(F)F)nc3nc1-2	8	0	-3	-1
Nc1nc2cc3c(cc2s1)OCCO3	37*	0	6	-2
Cc1ccc(OCc2nc(-c3ccc([N+](=O)[O-])cc3)no2)c(C)c1	-5	1	8	-2
CCN(CC)CCCNCC(=O)N1c2ccccc2Sc2ccccc21	40*	0	8	-2
SMILES	TEAD-YAP inh	FBW7 activator	MITF primary	GPR151 ag
Cc1nc(C)c(-c2ccc(SCC(=O)Nc3ccc([N+](=O)[O-])cc3)nn2)s1	47*	0	2	1
COc1cccc(/C=N\Nc2cc(C)c3ccccc3n2)c1OC	60*	0	3	4
NC1=NN(c2ccccc2)C(=O)C1	6	0	0	0
Nn1cnnc1SCc1ccc(Cl)cc1	1	0	14	0
CCOC(=O)CC(CC(C)C)NC(=O)CCc1nnc(-c2ccc(C)s2)o1 (configuration not stated)	-52	0	11	1
CC(C)n1cnc2c(NCc3nc4ccccc4[nH]3)nc(Nc3ccccn3)nc21	85*	1	0	1
Clc1ccc(-n2ncc3c(N4CCCC4)ncnc32)cc1	35*	0	-3	3
c1ccc(-c2nc(NCc3nc4ccccc4[nH]3)c3ncn(-c4ccsc4)c3n2)cc1	58*	0	7	0
O=[N+]([O-])c1ccccc1-c1nc(-c2ccccc2)c2ccccc2n1	-1	0	22	0
COc1ccccc1N(CC(O)CNC(C)(C)CO)S(=O)(=O)c1ccccc1 (configuration not stated)	3	0	-12	-1
O=C(NNS(=O)(=O)c1ccc2ccccc2c1)c1ccccc1F	-6	0	1	0
CC(=O)Nc1ccc(Nc2nc(Nc3ccc(-n4ccnc4)cc3)nc3c2ncn3-c2ccccc2)cc1	52*	0	10	2
CC(=O)N(C1=C(N2CCOCC2)C(=O)c2ccccc2C1=O)c1ccc(Cl)c(Cl)c1	40*	0	117*	-3
Cc1noc(/C=C/C=C/c2ccccc2)c1[N+](=O)[O-]	-1	0	34	0
C[C@@H]1CC[C@H]2[C@@H](C)C(O)O[C@@H]3OC4(C)CC[C@@H]1[C@]32OO4 (some centres not stated)	88*	0	25	0
O=C(Cc1ccc2c(c1)OCO2)Nc1cc(Nc2ccccc2-c2ncn[nH]2)c(Cl)cn1	64*	1	13	0
CCN(CC)CCCNCC(=O)Nc1cc(C)on1	8	1	1	-2
O=C(CN1CCN(CC(=O)c2ccc(O)c(O)c2)CC1)Nc1ccccc1Cl	7	0	89*	1
COc1ccc(N2CCN(CCN3CCCCC3)CC2)cc1	7	1	82*	-1
CN1CCC(=C2c3ccccc3Sc3ccccc32)CC1	6	0	-4	2
Cc1cc2c(cc1C)C(c1cccc(Cl)c1)CC(=O)N2 (configuration not stated)	37*	0	-11	0
CCN(CC)c1ccc(/C=N\NC(=O)c2ccc(O)cc2)cc1	27	0	1	0
Nc1ncnc(N/N=C/c2ccc(O)cc2)c1[N+](=O)[O-]	68*	0	-2	-3
COc1ccc2c(c1)CC(c1nc3cc(-c4cn[nH]c4C)ccc3c(=O)[nH]1)CO2 (configuration not stated)	40*	0	10	1
C[C@H](Nc1nc(-c2cccc3ncccc23)cnc1N)c1ccccc1	60*	0	14	-1
SMILES	TEAD-YAP inh	FBW7 activator	MITF primary	GPR151 ag
O=C(COC(=O)c1ccc2c(c1[N+](=O)[O-])C(=O)c1ccccc1C2=O)NC1CC1	11	0	18	-5
COC(=O)c1ccc(C)c(NC(=O)c2ccccc2I)c1	-4	0	3	-1
CC[n+]1c(C)sc2ccc(C)cc21	15	0	1	1
CCCCCOc1ccc(CSCCN)cc1	65*	0	-7	0
CCOc1ccc(-c2csc(-c3cc4cc(Cl)ccc4oc3=O)n2)cc1	6	1	-162	-1
Cc1cc(C(=O)N/N=C/c2ccc([N+](=O)[O-])o2)n[nH]1	32*	1	23	-1

Screening data deposited in PubChem by The Scripps Research Institute Molecular Screening Center.
